An excerpt weighted towards active compounds, which were near 1.2% of everything screened.
PolyA inh – polyadenylation inhibitors in yeast reporter cells, primary screen, luminescence, S. cerevisiae. S. cerevisiae SKY197-pL101 polyadenylation reporter, beta-gal luminescence; efflux-impaired pdr1/pdr3 knockout yeast; score 100 = 6 SD above DMSO. activity score, % at 12 µM. hit rate 0.02% among 300,000. AID 1875, 2009;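 active means lowest replicate activity score at least 50, where 100 means six control SD above control mean; inconclusive means lowest score under 50 but half or more replicates reach 50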;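 further: yeast exposed to compound for 9 h at 30 °C; higher score means more reporter readthrough which indicates perturbed polyadenylation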
A3G deaminase – APOBEC3G DNA deaminase inhibitors, primary screen, biochemical, fluorescence, single-stranded DNA substrate, uHTS; recombinant A3G, ssDNA deamination FAM/TAMRA fluorescence; inhibition, % at 20 µM; hit rate 0.28% among 330,000;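 active means inhibition of at least 40% at 20 µM, with no more than 30% in the related APOBEC3A deaminase screen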;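 further: plate controls were DMSO wells with A3G for no effect and wells lacking A3G enzyme for full effect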
A3A deaminase – APOBEC3A ssDNA deaminase inhibitors, primary screen, selectivity assay for APOBEC3G inhibitor project, biochemical, FAM/TAMRA oligo cleavage fluorescence; inhibition, % at 20 µM; recombinant A3A, FAM/TAMRA ssDNA deamination fluorescence; hit rate 0.41% among 330,000; DNA dC->dU-editing enzyme APOBEC-3A (Homo sapiens), P31941; AID 493011, 2011;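 active means at least 40% inhibition at 20 µM here, with at most 30% in a related deaminase screen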;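 further: plate controls were A3A with DMSO for no effect and wells lacking A3A enzyme for full effect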
Target sequence (P31941 whole entry, looked up): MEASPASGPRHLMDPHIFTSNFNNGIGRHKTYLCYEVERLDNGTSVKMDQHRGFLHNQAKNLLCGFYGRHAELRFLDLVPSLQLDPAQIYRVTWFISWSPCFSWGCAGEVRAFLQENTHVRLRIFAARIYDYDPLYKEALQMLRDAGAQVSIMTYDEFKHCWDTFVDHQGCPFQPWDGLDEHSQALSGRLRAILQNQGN
NALP1 inh – NALP1 inflammasome inhibitors in reconstituted yeast, colorimetric, S. cerevisiae, triplicate retest; inhibition, % at 10 µM; hit rate 0.61% among 280,000; AID 2071, 2009; S. cerevisiae NALP1/ASC/caspase-1 growth, X-gal OD620, 72 h; in the data active means inhibition mostly above about 24%, no sharp cut-off; inactive means mostly below about 32%
APOBEC3G confirm – APOBEC3G deaminase inhibitor retest, confirmation, biochemical, fluorescence, single-stranded DNA substrate, single concentration; AID 493152, 2011; shares compounds with A3G deaminase; hit rate 72% among 890; recombinant A3G ssDNA deaminase, UDG/FAM-TAMRA fluorescence; inhibition, % at 20 µM;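 active means inhibition reaching a set limit in any replicate at 20 µM, the limit being 80% of the first screen's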
UDG ctr A3G – E. coli UDG inhibitors, confirmation, counter-screen for APOBEC3G inhibitor project, biochemical, single concentration, fluorescence, FAM/TAMRA oligo | shares compounds with A3G deaminase | UDG counterscreen | inhibition, % at 20 µM | 710 tested, under 10 active | AID 504715, 2011;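 active means compounds giving 40% or more inhibition at 20 µM in any one of the three replicates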;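 further: plate controls were DMSO wells with UDG and oligo for no effect and DMSO wells lacking both for full effect; inhibitors lower the FAM signal released by uracil excision and alkaline cleavage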
Target sequence (P12295 whole entry, looked up): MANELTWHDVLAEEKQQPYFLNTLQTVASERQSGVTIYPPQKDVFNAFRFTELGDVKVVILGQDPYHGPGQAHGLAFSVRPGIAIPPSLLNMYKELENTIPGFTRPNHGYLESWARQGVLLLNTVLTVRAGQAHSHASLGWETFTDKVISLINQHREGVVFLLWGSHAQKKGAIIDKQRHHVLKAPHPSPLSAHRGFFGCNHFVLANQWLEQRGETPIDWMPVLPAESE
The depositor's hits bear a star; ? = inconclusive; · = not tested or not shown; + = active, no number.

SMILES	PolyA inh	A3G deaminase	A3A deaminase	NALP1 inh	APOBEC3G confirm	UDG ctr A3G
Cc1oc(-c2ccccc2)nc1CS(=O)CC(=O)NC1CCCC1 (stereo not given)	-10.6	-5.5	1.7	-9.5	·	·
COc1cc(C(C[N+](=O)[O-])c2c(N)n(C)c(=O)n(C)c2=O)ccc1O (stereo not given)	-0.4	-7.0	-0.7	-4.1	·	·
O=C(O)c1ccccc1C(=O)Nc1nccs1	6.5	-11.8	-1.8	-9.6	·	·
COc1cccc2cc(-c3n[nH]c(=S)n3C)oc12	-15.6	54.2*	-9.3	2.6	80.3*	2.2
CCOC(=O)c1cc(C)[nH]c(=S)c1C#N	0.0	63.4*	-2.9	-12.2	81.8*	5.7
Cc1cccc(-n2ccnc2SCC(=O)Nc2nnc(C)s2)c1	-18.1	49.0*	-1.9	5.1	-5.0	-4.5
CC1(C)Cc2c(c(N3CCOCC3)nc3sc(C(=O)N4CCCCC4)c(N)c23)CO1	1.5	46.8*	0.2	18.0	28.4*	4.4
S=c1[nH]nc(Nc2cccc(Cl)c2)s1	-8.8	23.4	-1.0	-0.9	·	·
N/C(=N\OC(=O)c1ccccc1Br)c1ccc([N+](=O)[O-])cc1	-14.4	-7.1	-2.2	-7.6	·	·
Cc1ccc(NC(=S)N(CCN(C)C)Cc2cc3cccc(C)c3[nH]c2=O)cc1	12.3	-4.0	0.2	28.6	·	·
COC(=O)[C@H](C)NC(=O)c1cc2c(cn1)[nH]c1ccccc12	-2.2	49.6*	0.5	-12.3	76.9*	-1.9
O=C(NC1CCCCCC1)c1ccc[nH]c1=S	-10.2	54.7*	-1.2	-7.1	65.6*	-0.1
CCN(c1ccccc1)S(=O)(=O)c1nnc(NC(=O)C(C)(C)C)s1	-17.3	-4.7	0.6	11.5	·	·
COc1ccc(Nc2cc(C)nc(NCc3ccccc3)n2)cc1	-12.6	-1.8	0.9	31.6	·	·
NC(=O)c1c(NC(=O)CCCn2cnc([N+](=O)[O-])n2)sc2c1CCCC2	10.5	59.2*	4.0	9.5	41.4*	2.9
CCN(CC)CCn1c2ccccc2c2n[nH]c(=S)nc21	17.3	57.9*	-4.2	-1.2	78.4*	1.6
CCn1c(-c2ccc(Cl)cc2)n[nH]c1=S	18.7	53.8*	-1.6	-8.5	80.1*	0.6
Cc1ccccc1-n1ncc2c1CC(C)(C)CC2NC(=O)CCN1Cc2ccccc2C1=O (stereo not given)	-4.0	1.1	-3.2	-5.0	·	·
Oc1ccc(C(=S)N2CCN(c3cccc(Cl)c3)CC2)cc1	·	40.1*	3.8	-0.6	40.6*	-1.9
Cc1cc(C)n(CCc2nc(-c3ccc(C)o3)cs2)n1	-3.6	47.2*	2.0	7.7	39.8*	·
CCC(C)(C)n1nnnc1C(c1ccc2ncccc2c1)N1CCN(c2ccc(O)cc2)CC1 (stereo not given)	-7.1	41.0*	2.2	·	5.0	·
COc1ccc([N+](=O)[O-])cc1N(CC(=O)N1CCCC1)S(C)(=O)=O	-8.7	-4.5	-0.4	30.6	·	·
Cc1cc(OCC(=O)NCCN2CCOCC2)cc(C)c1Cl	5.8	79.5*	-5.2	4.0	-11.9	-1.0
Cn1c(CC(=O)NNC(=O)c2cncc(Br)c2)nc2ccccc21	·	-8.3	-2.7	·	·	·
CCOCCCn1c(=NC(=O)c2cccnc2)c(C(=O)OCC)cc2c(=O)n3ccccc3nc21	17.6	65.3*	10.5	3.2	57.8*	-0.5
O=C1c2ccccc2C(=O)N1CCSc1n[nH]c(=S)s1	-3.6	53.7*	1.0	-6.1	+	-3.5
Cc1cc(-c2n[nH]c(=S)n2/N=C/c2cccs2)n[nH]1	-6.4	60.2*	-1.5	26.3	91.8*	-5.4
Cn1c(C(=O)N[C@@H](Cc2ccccc2)C(=O)O)cc2cc(F)ccc21	-3.6	42.6*	-0.6	13.6	-2.0	1.9
Cc1ccc(N(C)S(=O)(=O)c2csc(C(N)=O)c2)cc1C	-4.0	0.0	-1.2	11.0	·	·
COc1ccc2c(c1)cc(C(=O)N[C@@H](Cc1ccccc1)C(=O)O)n2C	10.9	-5.6	-4.6	10.0	·	·

Screening data deposited in PubChem BioAssay by several laboratories.
